Source: PubChem (Sanford-Burnham Center for Chemical Genomics)
This is a sample that favours compounds with a hit; in the whole collection about 4% have one here.
NALP1 yeast inh – inhibitors of NALP1 inflammasome in yeast. S. cerevisiae NALP1/ASC/caspase-1 growth, X-gal OD620, 72 h. inhibition, % at 10 µM. hit rate 0.61% among 280,000. AID 2071; in the data active = inhibition mostly above about 24%, no sharp cut-off; inactive = mostly below about 32%
tim23-1 inh – growth inhibitors of tim23-1 mutant yeast | inhibition, % at 20 µM | S. cerevisiae tim23-1 growth, BacTiter-Glo luminescence, 24 h | hit rate 1.3% among 330,000;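 active = growth inhibition of the mutant yeast at or above 50%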;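 also: temperature-sensitive mutant grown at 25 °C; plate controls were DMSO-treated mutant yeast for no effect and medium wells lacking yeast for full effect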
TIM10 inh – TIM10 yeast growth inhibition | S. cerevisiae TIM10 strain growth, BacTiter-Glo luminescence, 24 h | inhibition, % at 10 µM | hit rate 1.4% among 330,000;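 active = inhibition of 40% or more at the single tested concentration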;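 also: wild-type TIM10 isogenic control strain grown at permissive 25 °C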
tim10-1 inh – inhibits growth of tim10-1 mutant yeast; inhibition, % at 20 µM; S. cerevisiae tim10-1 ts strain growth, BacTiter-Glo, 24 h; hit rate 2.2% among 330,000;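 active = inhibition of at least 40%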;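 also: mutant grown at 25 °C; 0% = DMSO wells with yeast and 100% = wells holding no yeast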
NALP3 yeast inh – inhibitors of NALP3 inflammasome in yeast; Yeast reconstituted NLRP3/ASC/caspase-1, beta-gal luminescence, 24 h; hit rate 0.39% among 330,000; inhibition, % at 10 µM;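 active = inhibition of 50% or more; inactive = inhibition below 50%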;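 also: plate controls were induced DMSO wells for no effect and uninduced yeast grown without galactose for full effect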
TIM10 conf – confirmation of TIM10 yeast growth inhibitors. hit rate 63% among 4,600. S. cerevisiae tim10 strain growth, BacTiter-Glo luminescence, 24 h. shares compounds with TIM10 inh. inhibition, % at 10 µM. AID 463215;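 active = inhibition of yeast growth at or above a set limit in either of two replicates at 10 µM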;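 also: this counterscreen used the strain with wild-type TIM10; 0% = yeast with DMSO and 100% = medium wells lacking yeast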
An asterisk follows results filed as active; x = no result shown; ! = not confirmed by another sample.

SMILES	NALP1 yeast inh	tim23-1 inh	TIM10 inh	tim10-1 inh	NALP3 yeast inh	TIM10 conf
COc1cc(/C=C(\C#N)c2nc3ccccc3[nH]2)cc(OC)c1O	-6	x	x	x	x	x
O=C(Cc1ccc(Cl)cc1)NC(=S)Nc1ccccc1N1CCOCC1	39	44	42*	28	-6	34*
O=C(COC(=O)Cc1ccccc1F)Nc1cccc(F)c1	-6	17	21	30	15	x
CC(=O)Nc1cccc(NC(=O)c2cc(-c3cccnc3)nc3ccc(Cl)cc23)c1	-5	-6	7	10	2	x
CC(C)C(c1nnnn1C1CCCCC1)N1CCc2ccccc21 (centres undefined)	2	-7	46*	29	-39	31*
Cc1ccc(NC(=O)c2ccc3c(c2)OCCO3)cc1S(=O)(=O)Nc1cccc(Cl)c1	13	35	43*	25	7	-27
Cn1c(N)c(Sc2ccc(F)cc2)c(=O)n(C)c1=O	-14	14	-4	0	14	x
Cc1nn(C)c(C)c1NC(=O)c1ccccc1NC(=O)Nc1ccccc1	-12	-3	10	15	20	x
O=C([C@H](Cc1ccccc1)N1C(=O)c2ccccc2C1=O)N1CCOCC1	11	27	-7	7	29	x
CCOC(=O)c1sc2nc(CSc3ccccc3)nc(N3CCCN(C)CC3)c2c1C	12	4	41*	0	40	30
Cc1ccc(/C=N/n2cc(-c3ccccc3)[nH]c2=S)s1	25*	28	41*	24	40	42*
CC/C(=C(\c1ccc(O)cc1)c1ccc(OCCN(C)C)cc1)c1ccccc1	26	-2	29	-18	21	x
O=C(Nc1ccc2c(c1)oc1ccccc12)c1ccc2c(c1)OCO2	13	8	40*	3	12	12
COc1ccc(C(=O)COc2cccc(NC(=O)c3ccco3)c2)cc1	-3	33	37	24	23	x
COc1ccc(-c2[nH]n(-c3ccc([N+](=O)[O-])cc3)c(=O)c2C=NCc2ccc(F)cc2)cc1	16	9	2	4	-6	x
Cc1ccc(OC(=O)CCC(=O)Nc2ccc(C)c(C)c2)cc1	x	-8	-26	-17	15	x
C=CCn1c(=O)/c(=C/c2ccc(F)cc2)s/c1=C(\C#N)c1nnc2n1CCCCC2	15	49	44*	33	8	40*
CN(Cc1ccccc1)C(=S)Nc1ccc2nc3n(c(=O)c2c1)CCCCC3	-6	9	-15	-1	6	x
O=C(Nc1ccccc1C(=O)NCCc1ccccc1)c1cnccn1	11	10	13	-9	22	x
S=c1[nH]nc(-c2ccc(Br)o2)n1Cc1ccccc1	-8	46	46*	38	-15	35*
COc1ccccc1N1C(=O)C=C(Sc2nc(C)cc(C)n2)C1=O	-17	-11	42*	10	-13	45*
COc1ccc(/C=C(\C#N)C(=O)NCc2ccccc2)cc1O	15	48	35	31	12	x
O=C(Nc1ccc(C(O)(C(F)(F)F)C(F)(F)F)cc1)c1ccc(Cl)c([N+](=O)[O-])c1	35	30	59*	38	12	2
COc1ccc(Oc2ccc(/C=C/C(=O)c3ccc(O)cc3)cc2[N+](=O)[O-])cc1	33	49	44*	31	32	39*
O=C(NCc1ccccc1)C1=C[C@@H](c2coc3ccccc3c2=O)C[C@@H](OCc2ccc(CO)cc2)O1	-2	8	-3	-1	9	x
SMILES	NALP1 yeast inh	tim23-1 inh	TIM10 inh	tim10-1 inh	NALP3 yeast inh	TIM10 conf
COc1cc(C2Nc3cccc4cccc(c34)N2)cc(OC)c1O	-19	26	29	21	40	x
O=C(c1ccccc1Cl)N(C(=O)c1ccccc1Cl)c1nccc(-c2cccs2)n1	28	28	42*	27	6	10
CCCCn1c(N)c(N(CC)C(=O)c2cc(S(=O)(=O)N3CCCCCC3)ccc2OC)c(=O)[nH]c1=O	x	9	2	8	-5	x
O=C(Nc1ccccn1)c1ccc2c(=O)n3c(nc2c1)CCCCC3	x	48	51*	14	29	35*
Cc1ccc(C(=O)Nc2ccc3c(c2)nc2n3CCSC2)cc1	18	42	63*	26	19	65*
CCCNC(=O)c1ccc2c(c1)ncn2-c1cc(C)cc(C)c1	2	38	42*	27	9	22
Cc1ccc(-n2c(CNc3cccc(Cl)c3)n[nH]c2=S)cc1	-20	20	18	25	20	x
O=Cc1cc(CCC(=O)O)ccc1O	21	17	-9	-3	16	x
CC(C)CC(=O)NC(=S)Nc1ccc(NC(=O)c2cccs2)cc1	-4	21	51*	8	14	30
O=C(Nc1ccc2c(c1)oc1ccccc12)c1ccncc1	13	42	43*	0	40	40*
S=C(NCc1ccco1)Nc1ccc(Cl)c(Cl)c1	18	45	46*	34	29	14
O=C(Nc1ncc2c(n1)-c1ccccc1OC2)c1ccc(F)cc1	9	40	24	33	9	x
CCCN(Cc1ccccc1)C(=S)NC(=O)c1ccccc1[N+](=O)[O-]	17	44	44*	32	33	40*
O=Cc1cc(N=Nc2ccccc2Cl)ccc1O	-8	29	62*	12	47	76*
CCSc1nnc([C@H](Cc2ccccc2)NC(=O)OC(C)(C)C)o1	10	14	23	25	4	x
COc1ccc(C(=O)NC(=S)NNC(=O)c2ccncc2)cc1Br	x	24	17	20	7	x
CN(c1ccccc1)S(=O)(=O)c1ccc(NC(=S)NC(=O)C2CC2)cc1	23	34	41*	32	-4	-3
O=C(Nc1cccc(C(=O)O)c1)/C(=C\c1ccccc1)NC(=O)c1cccc2ccccc12	-2	21	12	-5	8	x
CC(=O)c1cccc(N=Nc2c(C)[nH]c3ccccc23)c1	30	17	41*	21	26	29
Clc1ccc(-c2noc(CSc3nnc(-c4ccncc4)n3-c3ccccc3)n2)cc1	9	25	48*	15	24	36*
CC1CC(C)CN(C(=O)CN(C)S(=O)(=O)c2ccc3c(c2)c(=O)n(C)c(=O)n3C)C1 (centres undefined)	36	19	8	20	0	x
O=C(CCc1nnc2n(Cc3ccccc3Cl)c(=O)c3ccccc3n12)NCCCN1CCOCC1	7	4	0	3	4	x
COc1ccc(S(=O)(=O)N2CCCCCC2)cc1C(=O)OCc1cccc(OC)c1OC	x	18	9	21	31	x
O=C(CN(C(=O)C1CSC(=O)C1)c1ccc(F)cc1)NCc1ccc2c(c1)OCO2 (centres undefined)	11	9	0	-16	12	x
Cc1ccc2c(c1)c1nc3ccccc3nc1n2CCN1CCOCC1	2	6	48*	15	22	23
